Source: PubChem BioAssay (Johns Hopkins Ion Channel Center)
Shown are actives, neighbours in structure and some others; about 1.6% of the full set was active somewhere.
KCNQ2 pot: KCNQ2 (rat) channel potentiation; O88943; CHO-K1 KCNQ2, FluxOR thallium flux fluorescence; active compounds read high; B-score at 10 µM; 310,000 compounds, 0.54% hits;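 active = fluorescence ratio B-score at least 3 SD of library B-scores, with initial fluorescence B-score within 3 of them, cut at about 5.3 in these data; same plate scores as AID 2156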;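 also: B-score of peak minus minimum over baseline fluorescence ratio after K+ and Tl+ stimulus; positive B-score means potentiation of KCNQ2 with more thallium influx and brighter signal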
Target sequence (O88943 whole entry, looked up): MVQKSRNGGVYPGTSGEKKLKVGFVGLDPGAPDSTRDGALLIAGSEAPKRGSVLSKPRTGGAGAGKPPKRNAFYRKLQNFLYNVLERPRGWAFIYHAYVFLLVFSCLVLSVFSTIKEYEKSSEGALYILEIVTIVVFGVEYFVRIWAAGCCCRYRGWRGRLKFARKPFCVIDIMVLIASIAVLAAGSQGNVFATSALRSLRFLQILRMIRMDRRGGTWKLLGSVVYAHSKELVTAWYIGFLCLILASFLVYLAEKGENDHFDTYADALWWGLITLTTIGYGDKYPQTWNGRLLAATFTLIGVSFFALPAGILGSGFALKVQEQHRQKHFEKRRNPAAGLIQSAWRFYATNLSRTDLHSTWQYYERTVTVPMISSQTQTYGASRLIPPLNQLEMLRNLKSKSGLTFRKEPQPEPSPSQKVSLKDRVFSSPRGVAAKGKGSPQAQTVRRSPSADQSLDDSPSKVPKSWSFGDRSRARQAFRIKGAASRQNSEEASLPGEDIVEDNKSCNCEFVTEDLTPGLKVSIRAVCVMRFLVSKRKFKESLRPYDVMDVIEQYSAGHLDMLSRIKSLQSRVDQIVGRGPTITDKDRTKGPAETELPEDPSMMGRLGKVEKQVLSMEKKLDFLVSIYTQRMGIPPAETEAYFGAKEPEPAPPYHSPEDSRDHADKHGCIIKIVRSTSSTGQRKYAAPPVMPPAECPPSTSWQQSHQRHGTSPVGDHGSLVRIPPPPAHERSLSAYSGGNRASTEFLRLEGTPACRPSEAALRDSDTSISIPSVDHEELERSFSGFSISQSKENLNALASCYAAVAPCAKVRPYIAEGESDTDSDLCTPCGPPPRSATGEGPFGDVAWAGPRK
KCNQ2 block: KCNQ2 (rat) channel inhibition; B-score at 10 µM; 310,000 compounds, 1.1% hits; CHO-K1 KCNQ2, FluxOR thallium flux, 20 min; active compounds read low;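 active = fluorescence ratio B-score at most minus 3 library SDs, with starting brightness B-score within 2 library SDs, cut at about -5.5 in these data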
Numbers without * were called inactive.

Screening CCCOC(=O)C[N+](C)(C)CCOC1CC2CCC1(C)C2(C)C (centres undefined) returned KCNQ2 block inactive.
Screening O=C(Nc1cc(S(=O)(=O)N2CCOCC2)ccc1N1CCCC1)c1ccc2c(c1)S(=O)(=O)c1ccccc1C2=O returned KCNQ2 pot -5.9 and KCNQ2 block -5.9*.
Cc1cc(C)c2nc(-c3cccnc3)cc(C(=O)NC(C)c3cnn(C)c3C)c2c1 (centres undefined) was read as KCNQ2 pot -8 and KCNQ2 block -8*.
`CC(C)(C)n1nnnc1C(c1ccc(Cl)cc1)N(Cc1cccnc1)Cc1ccco1` (centres undefined) gave KCNQ2 pot -6.2 and KCNQ2 block -6.2*.
Screening Cn1cc([N+](=O)[O-])c(C(=O)Nc2cc(Oc3cccnc3)cc([N+](=O)[O-])c2)n1 returned KCNQ2 pot 0.04 and KCNQ2 block inactive.
O=C1NN(c2ccccc2)C(=O)/C1=C\c1coc2ccc(O)cc2c1=O was read as KCNQ2 pot -5.7 and KCNQ2 block -5.7*.
Screening Cc1cc(C(C)(C)C)ccc1NC(=O)CC(C)(C)CC(=O)O returned KCNQ2 block inactive.
Screening COCCNC(=O)/C(C#N)=C/c1ccc(O)cc1 returned KCNQ2 pot 0.47 and KCNQ2 block inactive.
For COCC(=O)NC1CCCCCC1 the results were KCNQ2 block inactive.
`NC(=O)CC(NC(=O)c1ccc(Br)cc1)c1ccc(N2CCCCCCC2)c([N+](=O)[O-])c1` (centres undefined) gave KCNQ2 block inactive.
COc1ccc(CNC(=O)CN2C(=O)C(c3ccccc3)Oc3cccnc32)cc1 (centres undefined) was read as KCNQ2 pot 1.9 and KCNQ2 block inactive.
Cc1cc(OCc2cc(C(=O)NC(C)c3c(C)nn(C)c3C)no2)cc(C)c1Cl (centres undefined) was read as KCNQ2 block inactive.
For CCCCn1c(N)c(C(=S)NC(=O)CC(C)(C)C)c(=O)n(C)c1=O the results were KCNQ2 pot 6.9* and KCNQ2 block inactive.
For O=C(CSc1nc(C2CC2)nc2ccccc12)N1c2ccccc2Sc2ccccc21 the results were KCNQ2 pot -6.1 and KCNQ2 block -6.1*.
For CC(C)C[C@H](NC(=O)OC(C)(C)C)c1nnc(SCc2cccc(F)c2)o1 the results were KCNQ2 pot -7.5 and KCNQ2 block -7.5*.
Screening Nc1ccccc1-n1c(=O)n(Cc2ccccc2F)c(=O)c2[nH]cnc21 returned KCNQ2 pot 0.86 and KCNQ2 block inactive.
For Cc1ccc(CNCC(O)(c2ccccc2)c2ccc(Cl)cc2)cc1 (centres undefined) the results were KCNQ2 pot -6.4 and KCNQ2 block -6.4*.
Cc1ccc(C(=O)Nc2ccccc2C(=O)N2CC3(C)CC2CC(C)(C)C3)cc1 (centres undefined) was read as KCNQ2 pot -6.1 and KCNQ2 block -6.1*.
Screening Cc1cccc(N2C(=O)CC(N3CCN(c4ccccn4)CC3)C2=O)c1 (centres undefined) returned KCNQ2 block inactive.
Cc1nccn1-c1cc(C(C)(C)C)nc2c(-c3ccccc3)cnn12 was read as KCNQ2 pot 0.97 and KCNQ2 block inactive.
`CC1=NN(C(=O)c2ccc(Cn3nc(C)c([N+](=O)[O-])c3C)cc2)C(O)(C(F)(F)F)C1` (centres undefined) gave KCNQ2 pot 2.4 and KCNQ2 block inactive.
`CCCCc1ccc(NC2=NCC(=O)N2CCc2ccccc2)cc1` gave KCNQ2 pot 0.09 and KCNQ2 block inactive.
CCCCCc1ccc(C(=O)CCCC)c(=S)[nH]1 was read as KCNQ2 pot 8* and KCNQ2 block inactive.
CC1(C)C(=O)OC(C(=O)c2ccccc2)C(C)(C)C1=O (centres undefined) was read as KCNQ2 block inactive.
COc1ccc(CN2CCC(Cc3ccccc3)CC2)cc1OC was read as KCNQ2 pot 0.03 and KCNQ2 block inactive.
Screening CC1(C)CC2CC(C)(CN2C(=O)c2ccc([N+](=O)[O-])cc2[N+](=O)[O-])C1 (centres undefined) returned KCNQ2 pot 0.02 and KCNQ2 block inactive.
For COc1ccc(/C=N/NC(=O)c2ccccc2OCc2ccccc2)c(OC)c1 the results were KCNQ2 pot -6.8 and KCNQ2 block -6.8*.
`O=c1[nH]cc(COCC(F)CCl)c(=O)[nH]1` (centres undefined) gave KCNQ2 block inactive.
`CC(C)Oc1ccccc1C1NC(=O)CCC1[N+](=O)[O-]` (centres undefined) gave KCNQ2 block inactive.
`COc1ccc(CNC(=O)C2CCN(c3nc(-c4ccccc4)nc4c3CCC4)CC2)cc1` gave KCNQ2 block inactive.
Screening CC1CCCN(C(=O)c2nn(C)c3c2CSc2ccccc2-3)C1 (centres undefined) returned KCNQ2 block inactive.
Screening CC(C)C1CC(C(F)(F)F)n2nc(C(=O)O)cc2N1 (centres undefined) returned KCNQ2 block inactive.
`O=C(NCC1CCN(Cc2ccc(Cl)cc2)CC1)C1CCCN(c2ncnc3c2nc2n3CCCCC2)C1` (centres undefined) gave KCNQ2 pot -6.6 and KCNQ2 block -6.6*.
`CCOC(=O)N1CCN(CC(=O)Nc2nnc(C(F)(F)F)s2)CC1` gave KCNQ2 block inactive.
Screening OCCNCc1ccc(-c2ccccc2)cc1 returned KCNQ2 pot 1 and KCNQ2 block inactive.
Screening CCCCc1nc(SCCOC)c2c(=O)n(C)c(=O)n(C)c2n1 returned KCNQ2 pot 2 and KCNQ2 block inactive.
`O=C(/C=C/c1ccc([N+](=O)[O-])cc1)NCc1ccco1` gave KCNQ2 pot 0.51 and KCNQ2 block inactive.
`Cc1cc(C)c2nc(N(CCN(C)C)C(=O)c3ccc4ccccc4c3)sc2c1` gave KCNQ2 pot -6 and KCNQ2 block -6*.
Screening CC(Sc1nc2cc([N+](=O)[O-])ccc2n1-c1ccc(F)cc1)C(=O)NCc1ccc2c(c1)OCO2 (centres undefined) returned KCNQ2 pot -8 and KCNQ2 block -8*.
Screening O=C(NC(=S)NC1CCCCC1)c1ccc(F)cc1 returned KCNQ2 pot 0.64 and KCNQ2 block inactive.
O=C(NC1CCCC1)c1cc(COc2ccc3ncccc3c2)on1 was read as KCNQ2 pot 3 and KCNQ2 block inactive.
For CN(c1ccc(C(=O)Nc2ccc3c(c2)n(C)c(=O)n3C)cc1)S(C)(=O)=O the results were KCNQ2 pot 0.11 and KCNQ2 block inactive.
Screening Cc1ccccc1Cn1ccc(-c2ccc3c(c2)OCO3)n1 returned KCNQ2 pot -6.7 and KCNQ2 block -6.7*.
`COc1cccc(NC(=O)c2ccnc(N3CCC(C(=O)NCc4cc(OC)ccc4OC)CC3)c2)c1` gave KCNQ2 block inactive.
Screening O=C(OCn1ncc(Br)c(Br)c1=O)c1ccccc1Cl returned KCNQ2 block inactive.
For Cc1ccc(C(=O)NC(=S)Nc2ccccc2N2CCOCC2)cc1C the results were KCNQ2 pot -6.1 and KCNQ2 block -6.1*.
For O=C(Nc1ccc2[nH]c(=S)sc2c1)Nc1ccccc1F the results were KCNQ2 pot 40* and KCNQ2 block inactive.
Screening CCC(Oc1ccccc1)C(=O)Nc1ccc(C)c(S(=O)(=O)N2CCOCC2)c1 (centres undefined) returned KCNQ2 pot 0.01 and KCNQ2 block inactive.
